Results on 15 compounds are retold here after PubChem BioAssay AID2283160 (EPA ToxCast).

Results filed as inconclusive are left out. Activity calls are given as the source filed them. How the source made its calls: active means hit-call score of the fitted dose curve at least 0.9, where 1 is the maximum; inconclusive means response in the unintended direction; inactive means score below 0.9.

By AC50 is commonly meant the concentration at which the activity in the assay is half-maximal.

Sequence of human Fibroblast Growth Factor Receptor 3 (FGFR3), FGFR3 (gene 2261) (P22607 whole entry, looked up): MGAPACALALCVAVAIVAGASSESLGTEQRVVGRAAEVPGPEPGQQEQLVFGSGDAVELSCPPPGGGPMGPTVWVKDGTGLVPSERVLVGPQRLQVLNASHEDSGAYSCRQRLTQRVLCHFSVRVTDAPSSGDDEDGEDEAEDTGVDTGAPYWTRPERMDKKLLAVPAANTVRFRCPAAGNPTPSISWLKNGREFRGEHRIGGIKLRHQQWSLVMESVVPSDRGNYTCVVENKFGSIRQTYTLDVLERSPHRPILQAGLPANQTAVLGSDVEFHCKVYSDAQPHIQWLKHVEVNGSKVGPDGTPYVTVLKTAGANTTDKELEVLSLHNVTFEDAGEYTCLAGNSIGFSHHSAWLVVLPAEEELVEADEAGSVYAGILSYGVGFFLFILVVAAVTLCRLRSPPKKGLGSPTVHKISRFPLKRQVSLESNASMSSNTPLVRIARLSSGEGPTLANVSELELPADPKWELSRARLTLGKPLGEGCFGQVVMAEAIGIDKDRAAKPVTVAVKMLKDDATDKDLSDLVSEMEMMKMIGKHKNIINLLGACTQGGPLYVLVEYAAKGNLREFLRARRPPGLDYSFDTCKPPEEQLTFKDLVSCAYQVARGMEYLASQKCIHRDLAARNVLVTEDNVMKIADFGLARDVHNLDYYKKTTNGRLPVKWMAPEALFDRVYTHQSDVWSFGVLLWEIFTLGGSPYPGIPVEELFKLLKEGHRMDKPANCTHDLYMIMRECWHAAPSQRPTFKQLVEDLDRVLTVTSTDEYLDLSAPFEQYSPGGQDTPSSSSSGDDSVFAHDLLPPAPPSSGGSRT

This test addresses human Fibroblast Growth Factor Receptor 3 (FGFR3), FGFR3 (gene 2261) (UniProt P22607). In words: NVS_ENZ_hFGFR3: NovaScreen (NVS) Enzymatic Assay for human Fibroblast Growth Factor Receptor 3 (FGFR3). As for the experimental part: NVS_ENZ_hFGFR3 is a biochemical, single-readout assay that uses extracted gene-proteins in a cell-free assay. Measurements were taken 1 hour after chemical dosing in a 384-well plate.NVS_ENZ_hFGFR3 is one of one assay component(s) measured or calculated from the NVS_ENZ_hFGFR3 assay. It is designed to make measurements of enzyme activity, a form of enzyme reporter, as detected with fluorescence intensity signals by Fluorescence and electrophoretic mobility shift technology.Data from the assay component NVS_ENZ_hFGFR3 was analyzed into 1 assay endpoint. This assay endpoint, NVS_ENZ_hFGFR3, was analyzed in the positive analysis fitting direction relative to DMSO as the negative control and baseline of activity. Using a type of enzyme reporter, loss-of-signal activity can be used to understand changes in the enzymatic activity as they relate to the gene FGFR3. Furthermore, this assay endpoint can be referred to as a primary readout, because this assay has produced multiple assay endpoints where this one serves a enzymatic activity function. To generalize the intended target to other relatable targets, this assay endpoint is annotated to the kinase intended target family, where the subfamily is receptor tyrosine kinase.
Binding assays used specific radioligands (tritiated, iodinated) with non-radioactive competitive displacement ligands in agonist or antagonist protocols (as indicated) and various reference compounds and inhibitors to titrate specific binding to receptors and transporters. Most enzyme assays (CYPs, kinases, phosphatases, proteases, HDACs) used recombinant protein and specific substrates (fluorescence mostly, some colorimetric and radioactive) and inhibitors, followed by a biochemical separation of substrate and product. All assays for the biochemical HTS were initially run in duplicate at a single concentration (10 uM for CYP450 assays and 25 uM for all others). Assay-chemical combinations meeting a pre-defined threshold (e.g., 30% inhibition and other criteria defined below) were then run in singleton concentration-response format with maximum concentration of 20 uM for CYPs and 50 uM for all others. Each assay was run with positive and negative controls, and concurrent controls on every plate. The follow-up (secondary) screen tested active chemical-pairs in concentration series, as well as a few additional assays not tested in the primary screen, some selected negative inactives, and several cases re-run in the concentration series for confirmatory purposes.
In the case of `COCC(C)N(C(=O)CCl)c1c(C)csc1C` (stereo not given), the compound was called inactive.

In the case of `CN(C)C(=S)SSC(=S)N(C)C`, the compound was classed as inactive.

In the case of `S=C(S)NCCNC(=S)S.[Mn+2].[S-]C([S-])=NCCN=C([S-])[S-].[Zn+2]`, the concentration at half-maximal activity (AC50) is 38.2 µM (active).

On to `CNC(=O)ON=C(SC)C(=O)N(C)C`, for which the compound was called inactive.

Take `CCCC(=NOCC)C1=C(O)CC(CC(C)SCC)CC1=O` (stereo not given): the compound was called inactive.

Regarding `CCCCN(CC)c1c([N+](=O)[O-])cc(C(F)(F)F)cc1[N+](=O)[O-]`, the result was inactive.

For the compound `CNC(=O)Oc1ccccc1OC(C)C`, the outcome was inactive.

With `S=C([S-])NCCNC(=S)[S-].[Mn+2]`, the half-maximal activity concentration (AC50) is 40.5 µM (active).

As to `CN(C)[C@@H]1C(=O)C(C(N)=O)=C(O)[C@@]2(O)C(=O)C3=C(O)c4c(O)cccc4[C@@](C)(O)[C@H]3[C@H](O)[C@@H]12`, the concentration at half-maximal activity (AC50) is 14.5 µM (active).

For `COP(=O)(OC)OC=C(Cl)Cl`, the compound was classed as inactive.

As to `CCCOc1nn(C(=O)NS(=O)(=O)c2ccccc2C(=O)OC)c(=O)n1C`, the compound was called inactive.

Consider `CC(Oc1cccc(Cl)c1)C(=O)O` (stereo not given), for which the outcome was inactive.

As for `CCCC1COC(Cn2cncn2)(c2ccc(Cl)cc2Cl)O1` (stereo not given), the call was inactive.

Turning to `CSc1nnc(C(C)(C)C)c(=O)n1N`, the compound was classed as inactive.

In the case of `CCOc1cc(Oc2ccc(C(F)(F)F)cc2Cl)ccc1[N+](=O)[O-]`, the compound was called inactive.
